In PubChem BioAssay (NCI):
The panel holds about 83,000 compounds, 20% with a hit somewhere; the sample as a whole holds those more often.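 Single-dose data. Exposure time 48 hours. Values below 10 considered active.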 Active and inactive are the calls of the source.

Tests used:
Assay in all cases: NCI-60 one-dose screen, 48 h (100 = growth as untreated, 0 = no growth, -100 = all killed)
HCT-15 colon = conditions: 10 µM unless noted
HT29 colon = conditions: 10 µM unless noted
SNB-75 CNS = conditions: 10 µM unless noted
SNB-19 CNS = conditions: 10 µM unless noted
U251 CNS = conditions: 10 µM unless noted
PC-3 prostate = conditions: 10 µM unless noted
SK-MEL-5 melanoma = conditions: 10 µM unless noted
UACC-62 melanoma = conditions: 10 µM unless noted
SK-MEL-28 melanoma = conditions: 10 µM unless noted
LOX IMVI melanoma = conditions: 10 µM

Measured: growth

CCOC(=O)C1=C(N)N(c2ccccc2)C2=C(C(=O)CC(C)(C)C2)C1c1cccc(Cl)c1Cl (stereo not drawn)
inactive: HCT-15 colon 65.8% | HT29 colon 72.7% | SNB-75 CNS 56.8% | SNB-19 CNS 41.7% | U251 CNS 55.2% | PC-3 prostate 35.3% | SK-MEL-5 melanoma 77.6% | UACC-62 melanoma 55.6% | SK-MEL-28 melanoma 91%

COc1cc(-c2cc(-c3cccc(OCC(=O)O)c3)[nH]c(=O)c2C#N)cc(OC)c1OC
inactive: HCT-15 colon 100% | HT29 colon 112% | SNB-75 CNS 116% | SNB-19 CNS 92.3% | U251 CNS 113% | PC-3 prostate 97.6% | SK-MEL-5 melanoma 99.7% | UACC-62 melanoma 95.5% | SK-MEL-28 melanoma 102%

O=C(/C=C/c1cccc(OCc2ccc(F)cc2)c1)c1nc2ccccc2[nH]1
inactive: SNB-75 CNS 116% | SNB-19 CNS 68.4% | PC-3 prostate 15% | SK-MEL-5 melanoma 65.5% | UACC-62 melanoma 72.6% | SK-MEL-28 melanoma 104%
active: HCT-15 colon -58.4% | HT29 colon -46.1% | U251 CNS -70.9%

COc1ccc(C2CC(c3ccc(S(=O)(=O)NCCNc4nc(Nc5ccc(F)cc5)nc(N(C)C)n4)cc3)=Nc3c(N)nc(N)nc3N2)cc1 (stereo not drawn)
inactive: HCT-15 colon 82.7% | HT29 colon 63.4% | SNB-75 CNS 92.7% | SNB-19 CNS 76.3% | U251 CNS 64.5% | PC-3 prostate 53.7% | SK-MEL-5 melanoma 71.7% | UACC-62 melanoma 81.6% | LOX IMVI melanoma 65.1% | SK-MEL-28 melanoma 85.5%

O=C(COc1ccc2c(c1)CCCC(=O)N2)NCc1ccccc1
inactive: HCT-15 colon 42% | HT29 colon 103% | SNB-75 CNS 92.9% | SNB-19 CNS 89% | U251 CNS 90.6% | PC-3 prostate 94.9% | SK-MEL-5 melanoma 82% | UACC-62 melanoma 86.5% | LOX IMVI melanoma 78.1% | SK-MEL-28 melanoma 90.4%

O=C(/C=C/c1ccc(-c2ccccc2)cc1)c1nc2ccccc2n1Cc1ccc(F)cc1
active: HT29 colon 9.19%
inactive: HCT-15 colon 22.8% | SNB-75 CNS 49.2% | SNB-19 CNS 44.6% | U251 CNS 32.5% | PC-3 prostate 47.6% | SK-MEL-5 melanoma 47.9% | UACC-62 melanoma 38.2% | SK-MEL-28 melanoma 28.4%

Cc1ccc(-c2nc(Nc3ccccc3S(N)(=O)=O)c3ccccc3n2)cc1
inactive: HCT-15 colon 40.1% | HT29 colon 95% | SNB-75 CNS 91% | SNB-19 CNS 89% | U251 CNS 57.5% | PC-3 prostate 64.4% | SK-MEL-5 melanoma 87% | UACC-62 melanoma 70.7% | SK-MEL-28 melanoma 107%
active: LOX IMVI melanoma 9.36%

COc1ccc(CCC2c3c(cc4c(c3OC)OCO4)CCN2C)cc1 (stereo not drawn)
active: HCT-15 colon -16.4% | HT29 colon -45.6% | SNB-75 CNS 2.42% | SNB-19 CNS -2.75% | U251 CNS -90.4% | PC-3 prostate 3.75% | SK-MEL-5 melanoma -98.9% | UACC-62 melanoma -95.7% | LOX IMVI melanoma -100% | SK-MEL-28 melanoma -98.3%

O=C(Nc1cccc(-n2cnc3cc(-c4ccc(O)cc4)ccc32)c1)C1CC1
inactive: HCT-15 colon 11.9% | SNB-19 CNS 32.9% | PC-3 prostate 47% | UACC-62 melanoma 38.5% | SK-MEL-28 melanoma 54.3%
active: HT29 colon 8.01% | SNB-75 CNS -5.51% | U251 CNS 9.54% | SK-MEL-5 melanoma 7.19%

CC1=C(C(=O)OCc2ccccc2)C(c2ccc(-n3cncn3)cc2)n2c(nc3ccccc32)N1 (stereo not drawn)
inactive: HCT-15 colon 33.1% | HT29 colon 24.7% | SNB-75 CNS 47.9% | SNB-19 CNS 66.9% | U251 CNS 63.4% | PC-3 prostate 43.3% | SK-MEL-5 melanoma 39.7% | UACC-62 melanoma 16.2% | SK-MEL-28 melanoma 66.5%

O=C(O)c1ccc(-c2ccc(/C=N/NC(=O)c3[nH]c4ccc(Br)cc4c3-c3ccccc3)s2)cc1
inactive: SNB-19 CNS 14.4% | U251 CNS 14.5% | PC-3 prostate 18.7% | SK-MEL-28 melanoma 11.9%
active: HCT-15 colon -34.6% | HT29 colon -7.12% | SNB-75 CNS -11.3% | SK-MEL-5 melanoma -49.6% | UACC-62 melanoma -51.9%
